Source: PubChem BioAssay (NCI)
Compounds without any hit were thinned out: in the full panel of roughly 83,000, 20% have a hit.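 Note: values are percent growth. 100 is the growth of untreated cells, values between 100 and 0 indicate rising inhibition; between -100 and 0 indicates cell death.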 Calls of active or inactive are those of the source.

Each molecule was assayed on ACHN renal (assay: NCI-60 one-dose screen, 48 h (100 = growth as untreated, 0 = no growth, -100 = all killed)). Settings: 10 µM unless noted.
Method: Growth inhibition of the ACHN human tumor cell line is measured as a screen for anti-cancer activity. Cells are grown in 96 well plates and exposed to the test compound for 48 hours. Compounds are tested at a single concentration, which is 10^-5 M for most compounds. The reported endpoint is percent growth (GI% or GIPRCNT), where numbers from 0 - 100% represent growth inhibition, and numbers from -100% - 0 represent cell death. For example, a value of 40 represents 60% growth inhibition. A value of 0 means no net growth occurred over the course of the experiment. A value of -40 indicates 40% of cells at the beginning of the experiment died by the end of the experiment. A value of -100 means all cells are dead at the end of the experiment.
NCI-60 Human Tumor Cell Lines Screen was performed using the standard one-dose NCI protocol, which is described in more detail at https://dtp.cancer.gov/discovery_development/nci-60/default.htm.
Compounds with GIPRCNT values below 10 were considered active. Activity score was based on GIPRCNT using the following formula: […]
Score is 0 for GIPRCNT values of 100 or above, 50 for GIPRCNT values of 0, and 100 for GIPRCNT values of -100.

Compound | growth
C=C(c1ccc(C(=O)O)cn1)c1cc2c(cc1C)C(C)(C)CCC2(C)C | 91.8% (inactive)
C=C1C(=O)O[C@H]2[C@H]1CC/C(COC(=O)/C=C\C(=O)NCc1ccc(Cn3c(=O)sn(-c4ccccc4)c3=O)cc1)=C\CC[C@@]1(C)O[C@@H]21 | 42.1% (inactive)
COc1cc(N2C(=O)[C@H](c3ccccc3)C2c2ccc(SC)cc2)cc(OC)c1OC (stereo not given in full) | 30.2% (inactive)
COc1ccc(-c2ccc(=O)oc2C#Cc2cc(OC)c(OC)c(OC)c2)cc1O | 52% (inactive)
C=CCN=C(N)SCCCCCCSC(N)=NCC=C | 106% (inactive)
COc1ccc(/C=C/C(=O)c2ccc(Nc3nc(Nc4ccc(F)cc4)nc(Nc4ccc(Cl)cc4)n3)cc2)cc1 | 106% (inactive)
N#CCC1=NC(c2cccs2)=Nc2ccccc2S1 | 98.2% (inactive)
N/C(=N\c1nc2ccccc2s1)NC(=NC1CCCCC1)NC1CCCCC1 | 17.1% (inactive)
N#Cc1c(-c2ccccc2)nc2c(c(-c3ccccc3)nn2-c2ccccc2)c1-c1ccc(N2CCOCC2)cc1 | 103% (inactive)
COc1cc(-c2nc(NC(C)=O)sc2-c2ccnc(NCCNS(=O)(=O)c3ccccc3)n2)ccc1Cl | 44% (inactive)
Cc1ccc(O)c(NC(=O)c2ccc(CNc3ccnc(C(F)(F)F)c3)cc2)c1 | 39% (inactive)
N=C(N)c1ccc(-c2ccc(-c3ccc(Cl)cc3)o2)o1 | 28.3% (inactive)
CC[C@H](Nc1nc(N)nc(C)c1C#N)c1nc2cccc(NCCCCCC(=O)NO)c2c(=O)n1-c1ccccc1 | 51.9% (inactive)
CC1(C)CCC(S(=O)(=O)c2ccc3c(c2)/C(=N\O)c2cc(S(=O)(=O)N4CCN(c5ccc(F)cc5O)CC4)ccc2-3)CC1 | 0.0292% (active)
O=C1/C(=C/c2cccc([N+](=O)[O-])c2)COc2ccc(O)cc21 | 6.88% (active)
CC[C@]12C=CCN3CC[C@@]4(c5ccc(OC)cc5N(C)[C@H]4[C@@](O)(C(=O)OC)[C@@H]1OC(=O)CCCN1CCOCC1)[C@@H]32 | 110% (inactive)
CC[C@@H](c1ccc2cc(OC)ccc2c1)C(C)(C)C(=O)F | 104% (inactive)
O=c1[nH]c(-c2ccc(Cl)cc2)cn1-c1ccc(-n2cc(-c3ccc(Cl)cc3)[nH]c2=O)cc1 | 102% (inactive)
NS(=O)(=O)c1ccc(N/C=C/C(=O)c2cc3ccccc3oc2=O)cc1 | 99.7% (inactive)
N#C/C(=C\c1ccc(Cl)cc1Cl)C(=O)Nc1ncc(Cc2ccc(Cl)c(Cl)c2)s1 | 47.7% (inactive)

Compound | growth
COc1cc2c(c(OC)c1OC)C(=O)N[C@@H]1[C@@H](O)[C@@H](O)[C@H](O)C[C@@H]21 | 99.7% (inactive)
O[C@@H](c1cc(C(F)(F)F)nc2c(C(F)(F)F)cccc12)[C@H]1CCCCN1 | 37.8% (inactive)
Cc1[nH]c(C(=O)Nc2cccc(OC3CCNCC3)c2)c(Cl)c1Cl | 62.8% (inactive)
CN(C)c1ccc(/C=C/C(=O)c2ccccc2)cc1 | 109% (inactive)
COc1ccc(C2=Nc3c(N)ncnc3NC(c3cccc(Nc4ccnc5cc(C(F)(F)F)ccc45)c3)C2)cc1 (stereo not given) | 78.8% (inactive)
Cn1cc(-c2csc(-c3cn(C)c4ccc(Br)cc34)n2)c2cnccc21 | -99.5% (active)
CC(O)c1ncc(/C=C2\SC(=S)N(Cc3ccccc3)C2=O)s1 (stereo not given) | 95.6% (inactive)
CCOC(=O)c1c2c(n3ccccc13)C(=O)c1ncccc1C2=O | 7.49% (active)
Cn1c(O)c(C(/C=C/c2ccccc2)=Nc2ccccc2N)c(=O)n(C)c1=O | 99.3% (inactive)
N=C(N)c1ccc(-c2ccc(-c3ccc(Cl)cc3Cl)s2)cc1F | -100% (active)
CCN(CC)S(=O)(=O)c1ccc(S(=O)(=O)N2CCC[C@@H](C(=O)N3CCN(C(=O)OC(C)(C)C)CC3)C2)cc1 | 71.4% (inactive)
C=CCCC(=O)N1C=CC(=O)[C@H](O)[C@@H]1/C=C/c1ccccc1 | 28.1% [100 µM] (inactive)
Nc1n[nH]c2ccc([C@@H]3Nc4cc5[nH]ncc5cc4[C@H]4C5CCC(C5)[C@@H]34)cc12 (stereo not given in full) | 32.1% (inactive)
CCCCCCCC/C=C\CCCCCCCCOc1ccccc1CC(=O)NCC[N+]1(C)CCCCC1 | 110% (inactive)
N#Cc1c(-c2ccccc2)cc(-c2ccccc2)n(CCCC(=O)NO)c1=O | 8.48% (active)
COc1ccc2nc3cc(Cl)ccc3c(NCCN)c2c1 | -91.7% (active)
CCOC(=O)CSc1nc2sc3c(c2c(=O)n1-c1ccc([N+](=O)[O-])cc1)CCCCC3 | 52.8% (inactive)
CC1=C(C(=O)n2c3ccccc3c3ccccc32)C(c2cccc([N+](=O)[O-])c2)C(C(=O)n2c3ccccc3c3ccccc32)=C(C)N1 | 93.4% (inactive)
COc1ccc(/C=C/C(=O)c2ccc(NC(=O)CSc3nnc(-c4cc(-c5ccccc5)nc5ccccc45)n3-c3ccccc3)cc2)cc1 | 95.7% (inactive)
CNCc1cccc2c1OCCOCCN(C)C(=O)CN(C)S(=O)(=O)c1ccc(cc1)-c1cnc(N)c(n1)C(=O)N2 | -2.97% (active)
